PubChem BioAssay (NCATS)
Results filed as inconclusive are left out. Calls of active or inactive are those of the source. Calls come from the whole dose curve; as a rule, active = well fitted inhibition curve with a large enough effect; inconclusive = small, poorly fitted or top-dose-only effect; inactive = no such curve, though single readings can be large or run the other way.

Test: qHTS for Inhibitors of the Aldehyde Dehydrogenase Family (ALDH1A2, ALDH1A3, ALDH2, ALDH3A1) (AID 2061307); note: nearly all actives have a fitted effect of over 50% in size; for Potency: test system not described further here
Conditions: ALDH inhibition qHTS; series mostly up to 50.3 µM
Potency is the fitted concentration of half-maximal effect.

Potency, active:
CCn1c(C(=O)NCCc2ccc(OC)cc2)cc2sccc21 2.01 µM
COc1cccc(-c2nc(CNc3cccc(C(C)=O)c3)cs2)c1 10 µM
O=C1C=CC(=O)N1c1ccc(N2CCOCC2)cc1 1.13 µM
CC(C)c1ccc(-c2cc(-c3nn(-c4nc(C(=O)O)cs4)c(CC4CC4)c3Cc3ccc(S(N)(=O)=O)cc3)ccc2F)cc1 1.12 µM
COc1ccccc1Nc1ccc2c(O)cc(S(=O)(=O)O)cc2c1 31.6 µM
O=C(Nc1ccc(N2CCCCC2)nc1)c1cccs1 5.04 µM
COc1cc(O)c(C(CC(=O)N2CC(C)CC(C)C2)c2ccc(NC(C)=O)cc2)c(OC)c1 (stereo not given) 31.6 µM
O=C(Nc1ccc(-c2nnc3n2CCCC3)cc1)Nc1ccccc1Br 8.91 µM
Cc1cccc2c1NC(=O)C2(O)CC(=O)c1ccco1 (stereo not given) 0.565 µM
O=C(Nc1ncc(CN2CCCCC2)s1)c1ccc(-c2cccc([N+](=O)[O-])c2)o1 11.3 µM
COc1ccc(-n2c(C)cc(C3=NNC(=NC4CC4)SC3)c2C)cc1 4.49 µM
O=C(Nc1ccccc1C(=O)Nc1cccc(C(F)(F)F)c1)c1cccc([N+](=O)[O-])c1 3.55 µM
O=C(Nc1nc(-c2ccccn2)cs1)C1CCCCC1 3.98 µM
Cc1cc(NS(=O)(=O)c2ccc(NCCc3ccc(Cl)c(Cl)c3)cc2)no1 2.83 µM
Cc1csc(-c2cc(-c3c(Cc4ccc(S(N)(=O)=O)c(F)c4)c(CC4CC4)nn3-c3nc(C(=O)O)cs3)ccc2F)c1 12.7 µM
Cn1ccc(=Nc2ccc(NC(=O)c3ccc(N=c4ccn(C)c5ccc([N+](=O)[O-])cc45)cc3[N+](=O)[O-])cc2)cc1 5.65 µM

Potency, inactive:
COc1ccc(OC)c(NC(=O)c2cc(C3CC3)nc3c2c(C)nn3-c2ccc(C)cc2)c1
CC(=O)Nc1ccc(NC(=O)c2cc(=O)c3ccccc3o2)cc1
CCN1C(=O)c2ccccc2S(=O)c2ccc(C(=O)NCc3cccc(C(F)(F)F)c3)cc21 (stereo not given)
NCC(=O)Nc1cc(O)cc(-c2nn3c(=O)cc(N4CCNCC4)nc3s2)c1
CC1(C)c2nc(-c3ccc(F)cc3)c(Nc3ccc(F)cc3)n2CCN1C(=O)CN
CC/C=C\C/C=C\C/C=C\C/C=C\C/C=C\C/C=C\CCC(=O)NCCN(C)C
Cc1ccc(-c2cc3c(nn2)-c2ccccc2C3=O)cc1
COc1ccc(C(=O)c2c(C)n(CC(=O)O)c3cc(OC)ccc23)cc1
O=C(Nc1ccc(CCO)cc1)c1ncoc1-c1ccccc1Cl
O=C(Nc1ccccn1)c1cccs1
c1ccc(Nc2cc(-c3ccoc3)ncn2)cc1
O=C(Nc1ncccc1O)c1ccc(S(=O)(=O)Nc2ccccc2)cc1
CCOC(=O)c1c(C)n(-c2ccc(OC)cc2)c2ccc(O)cc12
COc1ccc(-n2c(C)c(C(C)=O)c3cc(OC)ccc32)cc1
O=Cc1ccc(Sc2ccccn2)o1
COc1ccccc1CN1CCC(N(CCc2ccccc2)Cc2ccccc2)CC1
CCc1cccc(CC)c1-n1c(C)c(C(=O)NC2CC2)cc(-c2nc(-c3ccc(Cl)cc3)cs2)c1=O
Cn1c(C(=O)Nc2cccc(Cl)c2)cc2c(=O)n(C)c3ccccc3c21
COc1ccc(-n2c(C)c(C(C)=O)c3cc(OC(=O)c4ccco4)ccc32)cc1
O=C(CSc1nc2ccccc2c(=O)[nH]1)Nc1nc(-c2ccc(Br)cc2)cs1
COc1cc(NC(=S)N=Nc2c(O)[nH]c3ccccc23)cc(OC)c1OC
Cc1cnc(CNc2nc(-c3ccccc3Cl)nc3ccccc23)cn1
CCOC(=O)N1CCN(Cc2nc3cc(NC(=O)CC(C)C)ccc3n2C(C)C)CC1
NS(=O)(=O)c1ccc(Nc2cn[nH]c2-c2cccc(-c3ccccc3)c2)cc1
